From PubChem
Shown are actives, neighbours in structure and some others; about 3.8% of the full set was active somewhere.
S2 tox – viability counter-screen for ATXN expression inhibitors; S2 cells (HEK-293 line with an ATXN2-luciferase reporter) viability, CellTiter-Fluor protease fluorescence, 24 h; Potency, µM (top dose mostly 56.7 µM), hits mostly cytotoxic; AID 651635; actives 0.49% (n = 400,000); also: nearly all actives have a fitted effect of over 40% in size
TGFb inhibitor – blocks TGF-b signaling; Potency, µM (titrated, usually from 46.1 µM), without a hit: top-dose activity, negative = inhibition, usual class: inhibitors; actives 1.2% (n = 410,000); HepG2 CAGA-GFP TGF-b/SMAD3 reporter, GFP fluorescence, 18 h; TGF-beta stimulated, 500 pg/mL final; AID 588855; also: % is scaled to controls: 0 for no effect and ±100 for the full control effect; nearly all actives have a fitted effect of over 65% in size
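GFP signal (ex488/em500-530) from TGF-beta-stimulated HEPG2 CAGA-GFP cells, 500 pg/mL final, 18 h at 37 degrees C in DMEM plus 1% FBS, normalized to unstimulated and DMSO-stimulated controls.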
HepG2 viability – counter-screen for TGF-b inhibitors: cytotoxicity in HepG2 cells | HepG2 CAGA-GFP viability, ATP luminescence, 18 h | Potency, µM (top dose mostly 46.1 µM), without a hit: top-dose activity change, negative = cytotoxicity, hits mostly cytotoxic | actives 0.76% (n = 410,000)
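CellTiter-Glo luminescence gave cytotoxicity after 18 hours at 37 degrees C. The cells were HepG2 CAGA-GFP in 1% FBS DMEM, stimulated with 500 pg/mL TGF-beta after compound addition. %Activity was normalised to no-cell wells (complete cell-killing) and DMSO (no toxicity), and curves were fitted and classified.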
HT1080-NT tox – kills 2HG-producing HT-1080-NT fibrosarcoma cells; Potency, µM (series often up to 46.1 µM), without a hit: at the highest dose activity, negative = less viability, most hits filed as cytotoxic; HT-1080-NT fibrosarcoma viability, CellTiter-Glo ATP luminescence, 48 h; actives 1.6% (n = 360,000);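 also: NT is the 2HG producing partner of a matched IDH1 knockdown line; 0% = DMSO-treated cells and -100% = media-only wells without cells; nearly all actives have a fitted effect of over 55% in size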
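HT-1080-NT; 750 cells/well; 5% FBS RPMI; 48 h compound, 37 degrees C; CellTiter-Glo luminescence; curve fitting and curve-class assignment.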
ATXN2 expr inh – reduces ATXN2 reporter expression in HEK-293 cells; HEK-293 ATXN2-luciferase reporter, luminescence, 24 h; Potency, µM (titrated, usually from 57 µM), for inactives: at the highest dose activity change, negative = inhibition, usual class: inhibitors; actives 0.72% (n = 360,000); AID 1745845; also: % is scaled to controls: 0 for no effect and ±100 for the full control effect; nearly all actives have a fitted effect of over 55% in size
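ATXN2-luciferase reporter cells (luciferase flanked by upstream and downstream ATXN2 gene portions) were treated 24 h at 37 °C with compounds at up to 57 uM. SteadyGlo luminescence gave expression; GF-AFC fluorescence gave viability.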
HT1080 IDH1KD tx – kills HT-1080 cells with IDH1 knockdown; HT-1080 IDH1 knockdown viability, ATP luminescence, 48 h; Potency, µM (top dose mostly 46.1 µM), for inactives: top-dose activity, negative = toxicity, most hits filed as cytotoxic; actives 2% (n = 360,000); AID 686971;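 also: 0% = DMSO wells and -100% = cell-free medium wells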
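Cytotoxicity counter-line: IDH1KD HT-1080, 48 h, CellTiter-Glo. Curves classed by r2, magnitude and activity.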
* = called active by the depositor; i = inactive; ? = inconclusive; / = no result given. Calls follow the shape of the dose curve; as a rule, active = well fitted curve in the direction sought with a large enough effect; inconclusive = small, poorly fitted or top-dose-only effect, or another doubt; inactive = no such curve, though single readings can be large; an effect the other way counts as inactive or inconclusive. Potency is read from the fitted curve at half-maximal effect.

SMILES | S2 tox | TGFb inhibitor | HepG2 viability | HT1080-NT tox | ATXN2 expr inh | HT1080 IDH1KD tx
CCCCNc1nc2c(S(=O)(=O)c3ccc(C)c(C)c3)nnn2c2ccsc12 | / | 22.1% | 3.3% | / | / | /
CC1CCC(C(C)C)C(OC(=O)CSc2nnc(N)s2)C1 (configuration not stated) | i | 2.7% | 4.9% | -1.3% | 1.5% | 1.0%
CN(C)C(=O)CCc1ccc2c3c([nH]c2c1)[C@]1(CCC2CCCC2)[C@@H](C(=O)N2CCOCC2)C[C@H](CC(=O)NCc2cccc(C(F)(F)F)c2)C(=O)N1CC3 | / | 11.2µM* | -59.3% | -4.7% | ? | 3.5%
N#C/C(=C\c1ccc(C#N)cc1)C(=O)c1ccccc1 | i | -28.9% | -31.5% | -0.6% | / | -7.5%
CCOC(=O)c1cnc2cc(C(F)(F)F)ccc2c1Nc1ccc(F)cc1F | i | -1.7% | 5.8% | / | -6.9% | /
COc1ccc(NC(=O)N2CCN(S(=O)(=O)c3ccc4c(ccn4C)c3)CC2)cc1OC | i | ? | -10.2% | / | -3.4% | /
CC(C)c1ccc(NC(=O)Nc2nc(C(C)N)cs2)cc1 (configuration not stated) | / | 17.8µM* | -84.9% | ? | ? | 20.6µM*
Clc1cccc(CSc2nnc(-c3c[nH]c4ccccc34)o2)c1 | i | ? | 12.6µM* | ? | 12.9% | ?
COc1ccc(Cn2c(SCc3ccc(C(=O)NC(C)c4ccccc4)cc3)nc3cccnc32)cc1 (configuration not stated) | / | -6.7% | -33.4% | / | / | /
Cc1ccc(-c2ccc(=O)n(CC(=O)NC(C)c3ccccc3)n2)cc1 (configuration not stated) | i | -5.7% | -12.8% | / | -6.2% | /
Cc1cc(C)n(Cc2ccc(NC(=O)c3nn(C)cc3[N+](=O)[O-])cc2)n1 | i | ? | -5.0% | 10µM* | 19.1% | 6.31µM*
Cc1nc2ccc(S(=O)(=O)NC(C(=O)NCc3ccc(Cl)cc3)C(C)C)cc2s1 (configuration not stated) | i | -15.8% | -7.0% | / | -0.3% | /
CC[C@H](C)[C@@H](CN[C@H](C)CNC)NCCC(c1ccccc1)c1ccccc1 | 31.6µM* | ? | 22.4µM* | ? | ? | ?
CN[C@H]1C[C@H]2c3[nH]c4ccc(-c5ccc(OC)cc5)cc4c3CCN2C(=O)[C@H]1[C@H](C)O | ? | 15.8µM* | 14.1µM* | 8.2µM* | 17.8µM* | 13µM*
O=C(Cc1cccc2ccccc12)N/N=C/c1ccc(O)c([N+](=O)[O-])c1 | i | 7.0% | -0.2% | -3.5% | -9.8% | -12.4%
Cc1ccnc(NC(=O)c2ccc([N+](=O)[O-])o2)c1 | i | ? | -63.2% | ? | 45.8% | -24.0%
COc1ccc2[nH]c3c(c2c1)CCN1C(=O)C(CC(=O)NC/C=C(\C)CCC=C(C)C)C[C@H](C(=O)N(C(C)C)C(C)C)[C@@]31C (some centres not stated) | i | 15.8µM* | -103.4% | ? | 2.2% | ?
C[n+]1c(-c2ccccc2)cc2c(=Cc3ccccc3)c3ccccc3n21 | / | 17.8µM* | -24.4% | ? | 9.47µM* | 16.4µM*
COCCCNC(=O)/C(C#N)=C/c1cccc(NC(=O)c2ccccc2Cl)c1 | i | ? | -50.7% | ? | 0.4% | 14.6µM*
COc1ccc(Nc2c3ccccc3nc3ccccc23)cc1 | i | ? | -36.4% | 9.2µM* | ? | 11.6µM*
O=C(CSc1c2c(nc3ccccc13)CCC2)Nc1ccc(F)cc1F | / | ? | -31.8% | / | / | /
CCOc1ccc(NC(=O)Cn2c3ncccc3c(=O)n2-c2ccc(CC)cc2)cc1 | / | 7.1% | -4.5% | / | / | /
